Bioassay records from PubChem.
Pol beta inh: DNA polymerase beta (human) inhibition; P06746; AID 485314; Potency, µM (titrated, usually from 114 µM), most hits filed as inhibitors; Pol beta primer extension/strand displacement, fluorescence kinetic; actives 1.3% (n = 340,000)
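10 nM enzyme + cpd, 15 min RT; start with substrate 50 nM final; read 0 min and after 10 min RT. Corrected, normalized data; 4-parameter Hill curve fit.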
POLK inh: blocks human DNA polymerase kappa activity | actives 0.53% (n = 400,000) | purified Pol kappa, fluorescent DNA synthesis assay, 10 min | AID 588579 | Potency, µM (top dose mostly 107 µM), hits mostly inhibitors
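Here, compound and 10 nM enzyme are combined for 15 min at room temperature; adding 50 nM substrate (final) starts DNA synthesis, tracked by fluorescence at 0 and 10 min against buffer-only wells.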
FEN1 inh: inhibitors of human flap endonuclease 1 | P39748 | Recombinant FEN1 flap cleavage, fluorescence, 15 min | Potency, µM (doses to about 114 µM), hits mostly inhibitors | actives 0.35% (n = 390,000); further: nearly all actives have a fitted effect of over 65% in size
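Enzyme 10 nM, 15 min RT preincubation with compound; start with substrate 50 nM final; reads at 0 and 15 min; qHTS titration, four-parameter Hill fit.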
Pol eta inh: inhibitors of human DNA polymerase eta | Q9Y253 | recombinant Pol eta, fluorescent DNA replication assay | Potency, µM (doses to about 114 µM), usual class: inhibitors | actives 1.2% (n = 390,000) | AID 588591
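Fluorescent replication assay: 50 nM final substrate added after a 15 min room-temperature compound preincubation with 10 nM enzyme. Signal taken at 0 min and again at 10 min.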
TDP1 inh: TDP1 (human) enzyme inhibition; recombinant TDP1, AlphaScreen DNA substrate cleavage; AID 485290; actives 0.28% (n = 350,000); Potency, µM (top dose mostly 130 µM), hits mostly inhibitors; further: nearly all actives have a fitted effect of over 40% in size
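Recombinant E. coli-expressed Tdp1 (1 nM) preincubated with compound 15 min at RT, then 5'-biotin/3'-phosphotyrosine-FITC DNA substrate (15 nM) added for 5 min. AlphaScreen beads (10 ug/ml) added, 10 min RT; tyrosine-FITC cleavage read as signal loss.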
Pol iota inh: blocks human DNA polymerase iota activity; Q9UNA4; Pol iota fluorescent replication assay, 10 min; Potency, µM (highest dose often 115 µM), actives largely listed as inhibitors; actives 1% (n = 390,000); AID 588590
Target sequence (Q9UNA4 whole entry, looked up): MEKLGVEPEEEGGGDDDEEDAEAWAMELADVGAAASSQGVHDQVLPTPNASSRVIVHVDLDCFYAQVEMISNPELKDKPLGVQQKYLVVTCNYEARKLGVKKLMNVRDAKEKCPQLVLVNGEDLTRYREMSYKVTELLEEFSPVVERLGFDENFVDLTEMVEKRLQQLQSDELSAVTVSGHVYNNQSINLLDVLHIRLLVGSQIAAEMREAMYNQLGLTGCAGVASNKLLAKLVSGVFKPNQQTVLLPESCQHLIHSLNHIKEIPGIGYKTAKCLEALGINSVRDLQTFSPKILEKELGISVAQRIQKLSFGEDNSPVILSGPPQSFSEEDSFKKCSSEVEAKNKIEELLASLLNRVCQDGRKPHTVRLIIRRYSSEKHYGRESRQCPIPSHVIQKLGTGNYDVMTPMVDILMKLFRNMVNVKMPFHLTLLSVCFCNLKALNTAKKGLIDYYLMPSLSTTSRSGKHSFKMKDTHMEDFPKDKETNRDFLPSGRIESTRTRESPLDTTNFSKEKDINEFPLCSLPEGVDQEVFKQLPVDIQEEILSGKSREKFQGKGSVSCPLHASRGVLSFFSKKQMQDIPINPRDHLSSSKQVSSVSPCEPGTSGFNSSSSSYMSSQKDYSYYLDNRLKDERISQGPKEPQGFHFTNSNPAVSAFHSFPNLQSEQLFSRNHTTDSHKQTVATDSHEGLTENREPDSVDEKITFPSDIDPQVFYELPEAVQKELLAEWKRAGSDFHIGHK
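Pol iota at 10 nM preincubated 15 min with compounds at room temperature; reaction started with fluorescent substrate, 50 nM final. Fluorescence read kinetically at 0 and 10 min; buffer-only wells as negative control.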
Large screens that a line does not name were inactive. Shown are actives, neighbours in structure and some others; about 2.4% of the full set was active somewhere. The call rests on the fitted dose curve; in most records, active means well fitted curve in the direction sought with a large enough effect; inconclusive means small, poorly fitted or top-dose-only effect, or another doubt; inactive means no such curve, though single readings can be large; an effect the other way counts as inactive or inconclusive.

O=C(O)C1(C(=O)O)CCC1.[NH2-].[NH2-].[Pt+2]	POLK inh 8.91µM (no result: Pol beta inh, FEN1 inh, Pol eta inh, Pol iota inh)
Cc1ccc(N)cc1[N+](=O)[O-]	none (no result: Pol beta inh, POLK inh, FEN1 inh, Pol eta inh, Pol iota inh)
Cc1cc(Cn2cnc3c(cnn3C(C)(C)C)c2=O)ccc1F	none (no result: Pol beta inh, Pol eta inh, TDP1 inh)
CC1=NN(c2ccccc2)C(=O)C1C=Nc1ccccc1O (configuration not stated)	none
CCOc1ccc2nc(SCC(=O)NC(=O)NCc3ccco3)[nH]c2c1	Pol beta inh 50µM, Pol eta inh inconclusive, Pol iota inh inconclusive
CC1(C)C(=O)Nc2ccccc2N1C(=O)COC(=O)C12CC3CC(CC(O)(C3)C1)C2	Pol beta inh 20µM, POLK inh inconclusive, Pol eta inh 14.1µM, Pol iota inh 50.1µM
O=C(Cn1c(=O)ccc2cc(S(=O)(=O)N3CCCC3)ccc21)Nc1ccccc1	none
Cc1cccc(C(=O)Nc2ccc(C(=O)OCc3cc(=O)n4c(C)csc4n3)cc2)c1	Pol beta inh 13µM
Nc1ccc(-c2nc3ccccc3[nH]2)cc1	Pol beta inh inconclusive
O=C(O)/C(=C\c1ccco1)NC(=O)c1cccc2ccccc12	POLK inh 50.1µM, Pol eta inh 50.1µM, Pol iota inh inconclusive
C/C(CCc1ccc2c(c1)OCO2)=N\NC(=O)c1ccccc1	none
C[C@@H]1CNCCN1S(=O)(=O)c1cccc2cnccc12	none (no result: Pol beta inh, FEN1 inh, Pol eta inh, Pol iota inh)
COc1ccc(C=O)cc1CSc1ccccn1	none
COc1cc(OC)c(NC(=O)c2cn(C3CCCC3)c(=O)c3c2c2ccccc2n3C)cc1Cl	none
CC(C)c1onc(-c2c(Cl)cccc2Cl)c1COc1ccc(/C=C/c2cccc(C(=O)O)c2)c(Cl)c1	POLK inh 30µM (no result: Pol beta inh, FEN1 inh, Pol eta inh, Pol iota inh)
COc1cc(/C=C2/C(=N)N3N=C(C)SC3=NC2=O)ccc1OS(=O)(=O)c1ccc(C)cc1	Pol iota inh inconclusive
CCCCC(NC(=O)Cc1c(C)c2cc3c(C)c(C)oc3c(C)c2oc1=O)C(=O)O (configuration not stated)	Pol iota inh inconclusive (no result: TDP1 inh)
COCCCn1c2nc3ccccc3nc2c2c(=O)n(CC3CCCO3)cnc21 (configuration not stated)	none
CCOc1ccc(-n2c(=S)sc3c(=O)[nH]c(SCC(=O)C(C)(C)C)nc32)cc1	Pol iota inh inconclusive
CCNC(=O)N1CCN(/[N+]([O-])=N/Oc2ccc([N+](=O)[O-])cc2[N+](=O)[O-])CC1	FEN1 inh inconclusive, Pol iota inh inconclusive (no result: Pol beta inh, Pol eta inh, TDP1 inh)
Cc1nc(-c2ccncc2)sc1C(=O)Nc1ccc(Br)cc1	Pol beta inh 15.8µM
O=C(CSc1ncccn1)NC(=O)NCc1ccco1	Pol beta inh inconclusive, Pol iota inh 79µM (no result: TDP1 inh)
O=C1CC(=O)CC(c2ccco2)C1	Pol beta inh inconclusive, POLK inh inconclusive, Pol eta inh 17.8µM, Pol iota inh inconclusive (no result: TDP1 inh)
COc1cc(/C=C2\SC(=O)N(CC(=O)Nc3ccccc3F)C2=O)cc(Cl)c1O	Pol beta inh inconclusive, POLK inh inconclusive, Pol eta inh 50µM, Pol iota inh inconclusive (no result: TDP1 inh)
COC(=O)C1=C(C)N(CCCC(=O)O)C(=O)NC1c1ccc(C#N)cc1 (configuration not stated)	Pol iota inh 14µM (no result: Pol beta inh, TDP1 inh)
O=C(O)/C(=C\c1ccco1)NC(=O)c1ccc(Br)o1	Pol eta inh 20µM, Pol iota inh inconclusive (no result: Pol beta inh, TDP1 inh)
N#Cc1ccc(CSc2nnc(NC(=O)c3ccc4ncsc4c3)s2)cc1	Pol eta inh 31.6µM, Pol iota inh inconclusive (no result: TDP1 inh)
Cc1ccc2c(c1)c(=O)c1ccccc1n2CCCC(=O)Nc1ccc(C)c(F)c1	none
Nc1nc(N)c(N=Nc2ccc(C(=O)O)cc2)c(N)n1	Pol beta inh inconclusive, TDP1 inh inconclusive
CCC1=NN2C(=N)/C(=C\c3ccc(OCCOc4ccccc4)c(OC)c3)C(=O)N=C2S1	none (no result: POLK inh, FEN1 inh, Pol eta inh, TDP1 inh, Pol iota inh)
C/C(=N\Nc1nc(-c2ccc(C)cc2C)cs1)c1cc2ccccc2oc1=O	Pol beta inh 22.4µM
O=C(O)CN1C(=O)/C(=C\c2cc(Br)ccc2OCc2ccc(Cl)cc2Cl)SC1=S	Pol beta inh 22µM, Pol eta inh inconclusive, Pol iota inh inconclusive (no result: TDP1 inh)
O=c1cnc2ccccc2n1Cc1ccccc1C(F)(F)F	TDP1 inh 50.1µM
COc1ccc(NC(=S)NC(NC(=O)CCl)C(Cl)(Cl)Cl)c([N+](=O)[O-])c1 (configuration not stated)	Pol eta inh 50.1µM, Pol iota inh inconclusive (no result: TDP1 inh)
COc1ccc(OC)c(-c2nnc3n2N=C(c2ccc(OC)c(OC4CCOC4)c2)CS3)c1 (configuration not stated)	none (no result: Pol beta inh)
Cc1sc2nc(SCC(=O)Nc3ccc(S(N)(=O)=O)cc3)[nH]c(=O)c2c1C	Pol beta inh 25.1µM, Pol eta inh inconclusive, Pol iota inh inconclusive
Cn1c2ccccc2c(=O)c2ccc(Cl)cc21	none (no result: Pol beta inh, POLK inh, FEN1 inh, TDP1 inh, Pol iota inh)
CC(C)CN1CCC2(CC1)CCN(C(=O)c1csnn1)CC2	none (no result: Pol beta inh, FEN1 inh, Pol eta inh, TDP1 inh, Pol iota inh)
Cc1ccc(OCC(=O)Nc2ccccc2C(=O)OCc2cc(=O)n3ccsc3n2)cc1	Pol beta inh 2.8µM, Pol eta inh inconclusive
O=C(O)CN1C(=O)/C(=C\c2cccc(OCc3ccc(Cl)cc3)c2)SC1=S	Pol beta inh inconclusive, Pol eta inh 50µM, Pol iota inh inconclusive
COC(=O)CCC(=O)OC1(C)C(=O)C=C2C=C(c3ccc(C#N)cc3)OC=C2C1=O (configuration not stated)	none (no result: Pol beta inh, POLK inh, FEN1 inh, Pol eta inh, Pol iota inh)
CC(C)c1ccc(/C=C/c2[nH]c(=O)[nH]c(=O)c2[N+](=O)[O-])cc1	Pol eta inh inconclusive, Pol iota inh inconclusive (no result: TDP1 inh)
C=CCSC1=N/C(=C\c2cc(OCC)c(OC(C)=O)c([N+](=O)[O-])c2)C(=O)S1	Pol beta inh 20µM, POLK inh 31.6µM, FEN1 inh 56.2µM, Pol eta inh inconclusive, Pol iota inh 20µM
O=C(N/C(=C\c1ccco1)C(=O)N1CCCC1)c1ccccc1	none (no result: TDP1 inh)
Cc1coc2c(C)c3oc(=O)c(CCC(=O)N[C@@H](C)C(=O)N[C@@H](Cc4ccccc4)C(=O)O)c(C)c3cc12	Pol beta inh inconclusive, POLK inh inconclusive, Pol eta inh 28µM (no result: TDP1 inh)
COc1ccccc1OCC(=O)Nc1sc2c(c1C(N)=O)CCC2	POLK inh inconclusive, Pol eta inh inconclusive, Pol iota inh inconclusive (no result: Pol beta inh)
Cc1cccc(C(=O)Nc2nnc(S(=O)(=O)N(C)Cc3ccc(Cl)cc3)s2)c1	Pol iota inh 89.1µM
CCCC(=NCCc1c(C)[nH]c2ccccc12)C1=C(O)CC(c2ccccc2)CC1=O (configuration not stated)	Pol iota inh 89.1µM
Cc1ccc(C)c(N2CCN(CCCNC(=O)c3nnc(Cc4ccc(F)cc4Cl)o3)CC2)c1	none
COC(=O)N1CCC2(CCCN(Cc3ccc(C#N)cc3)C2)CC1	none (no result: Pol beta inh, FEN1 inh, Pol eta inh, TDP1 inh, Pol iota inh)
CCn1c(SCC(=O)c2ccc(CNC(C)=O)o2)nnc1-c1cccs1	Pol beta inh 45µM, Pol eta inh inconclusive, Pol iota inh inconclusive (no result: TDP1 inh)
